MEKK2 WT-MEK5 = modulators of MEK5 binding to wildtype MEKK2, primary screen, biochemical, multiplex bead flow cytometry, Alexa488-MEK5; Mitogen-activated protein kinase kinase kinase 2 (Homo sapiens), Q9Y2U5; Alexa488-MEK5 binding to MEKK2 WT; actives lie on both sides; hit rate 1.1% among 290,000; binding response (% of control), % at 10 µM; in the data active = binding response below about 67% or above about 130%
MEKK3 PB1 HTS = modulators of MEKK3-MEK5 PB1 binding, primary screen, biochemical, wildtype MEKK3, multiplex bead flow cytometry, Alexa488-MEK5 | hit rate 1.4% among 290,000 | bead-based flow cytometry, Alexa488-MEK5 binding to MEKK3; actives lie on both sides; 0 = blocked by unlabeled MEK5, 100 = vehicle | Mitogen-activated protein kinase kinase kinase 3 (Homo sapiens), Q99759 | binding response (% of control), % at 10 µM;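 active = binding response more than 3 SD above or below the average of its plate-row segment, actives on both sides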;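 note: Alexa488 bead fluorescence after subtracting the streptavidin-only scavenger bead signal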
Target sequence (Q99759 whole entry, looked up): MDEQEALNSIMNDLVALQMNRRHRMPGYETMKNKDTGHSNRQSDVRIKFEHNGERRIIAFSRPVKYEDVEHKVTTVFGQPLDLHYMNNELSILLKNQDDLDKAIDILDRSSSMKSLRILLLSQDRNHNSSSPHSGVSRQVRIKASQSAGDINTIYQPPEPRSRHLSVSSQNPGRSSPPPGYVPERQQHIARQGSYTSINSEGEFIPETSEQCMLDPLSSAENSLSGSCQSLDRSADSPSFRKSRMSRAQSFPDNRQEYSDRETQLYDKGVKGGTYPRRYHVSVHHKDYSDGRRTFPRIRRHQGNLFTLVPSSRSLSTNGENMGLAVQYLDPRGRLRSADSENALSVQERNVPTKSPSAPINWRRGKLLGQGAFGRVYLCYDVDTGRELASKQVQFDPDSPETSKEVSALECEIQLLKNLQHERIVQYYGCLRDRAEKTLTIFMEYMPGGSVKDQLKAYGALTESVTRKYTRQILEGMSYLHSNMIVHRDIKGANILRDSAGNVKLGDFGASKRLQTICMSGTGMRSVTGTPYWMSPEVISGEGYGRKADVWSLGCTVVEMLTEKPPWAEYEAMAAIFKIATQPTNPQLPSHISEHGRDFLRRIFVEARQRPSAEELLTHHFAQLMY
GRK2 aptamer HTS = compounds blocking aptamer binding on GRK2 – biochemical, human GRK2, bead flow cytometry, HTS, primary screen | FAM-aptamer displacement from GRK2 | inhibition of aptamer binding, % at 10 µM | Beta-adrenergic receptor kinase 1 (Homo sapiens), P25098 | hit rate 0.59% among 330,000;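 active = inhibition of aptamer binding above 40%, roughly 3 SD of noise, on plates passing a quality check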;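 note: median bead fluorescence of bound FAM aptamer so fluorescent compounds give negative values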
MEKK2mut PB1 HTS = MEK5 binding signal on mutant MEKK2 PB1, primary screen, biochemical, multiplex bead flow cytometry, Alexa488-MEK5 | Alexa488-MEK5 binding to MEKK2 mutant | percent response, % at 10 µM | hit rate 0.35% among 290,000; in the data active = percent response above about 24%, passing the limit was not always enough
GRK2 inh confirm = GRK2 aptamer-displacing inhibitors, retest, confirmation, biochemical, cherry pick 1, bead flow cytometry. shares compounds with GRK2 aptamer HTS. bead-bound GRK2, FAM-aptamer displacement. aptamer displacement, % at 10 µM. hit rate 4% among 2,000;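 active = aptamer displacement above 40%, near three times the noise of non-fluorescent compounds, on plates passing quality checks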;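 note: negative values mostly reflect intrinsic compound fluorescence rather than true enhancement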
Aptamer quench = fluorescent aptamer quenching in GRK2 counter-screen dose response; Fluorescent RNA aptamer beads, flow cytometry; stronger effect = higher value; fluorescence change (kMESF span), kMESF (no concentration beside the values); shares compounds with GRK2 aptamer HTS; 110 tested, under 10 active; AID 504521;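 active = compounds whose bead fluorescence drops by more than 37 kMESF across the dose range, marking them as dye quenchers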
FAM quench CP1 = aptamer fluorescence quenching in GRK2 counter-screen. Carboxyfluorescein RNA aptamer on beads, flow cytometry quenching; stronger effect = lower value. AID 504580. fluorescence response (% of DMSO), % at 10 µM. shares compounds with GRK2 aptamer HTS. 2,000 tested, under 10 active;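 active = compounds that quench the bead-bound fluorescent RNA probe, cutting fluorescence to under half of the solvent control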;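 note: counterscreen run without GRK2 so only probe quenching by compound is measured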
GRK2 confirm 2 = GRK2 aptamer-displacing inhibitors, hit retest, confirmation, biochemical, cherry pick 2, bead flow cytometry | inhibition of aptamer binding, % at 10 µM | 360 tested, under 10 active | bead-bound GRK2, FAM-aptamer displacement | AID 504782, 2011 | shares compounds with GRK2 aptamer HTS;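 active = inhibition of aptamer binding above 40%, about triple the noise seen with nonglowing compounds, on plates passing quality control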;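 note: negative values mostly come from compounds that fluoresce themselves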
FAM quench CP2 = aptamer fluorescence quenching in GRK2 counter-screen; shares compounds with GRK2 aptamer HTS; fluorescence response vs DMSO, % at 10 µM; 360 tested, under 10 active; AID 588494; carboxyfluorescein RNA aptamer beads, flow cytometry quenching; stronger effect = lower value;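 active = response vs DMSO under 50%, meaning signal dropped by over half, treated as fluorescence quencher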;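 note: labelled aptamer on streptavidin beads without GRK2 as a quench counter-screen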
A number is an active result; - = inactive; . = no result shown. Most compounds without a hit are left out; they make up all but 2.5% or so of the library.

SMILES | MEKK2 WT-MEK5 | MEKK3 PB1 HTS | GRK2 aptamer HTS | MEKK2mut PB1 HTS | GRK2 inh confirm | FAM quench CP1 | others
Cc1ccccc1C[n+]1cccc2ccccc21 | . | . | - | . | . | .
O=C(Nc1cccc(O)c1)C(=O)Nc1ccccn1 | - | - | - | - | . | .
CCOc1ccc(/C=C/C(=O)Nc2ccc(C(N)=O)cc2)cc1OC | - | - | - | - | . | .
O=C1CC[C@@H](OCc2ccccc2)CCN1CC[C@H](Sc1ccccc1)c1ccccc1 | - | - | - | - | . | .
O=C(CCCn1c(=S)[nH]c2ccccc2c1=O)N1CCN(c2cccc(Cl)c2)CC1 | - | - | - | - | - | -
CCN(CC(=O)NCc1cccs1)C(=O)c1cccc(S(=O)(=O)NC)c1 | . | . | 48 | . | - | -
COc1ccccc1CNC(=O)COC(=O)c1cc(-c2ccco2)nc2ccccc12 | - | - | 49.0 | - | - | -
COc1ccc(N(CC(=O)Nc2ccccc2C(N)=O)S(=O)(=O)c2ccc(C)c([N+](=O)[O-])c2)cc1 | - | - | - | - | . | .
N=C1/C(=C/c2ccco2)C(=O)N=C2SC(CC(=O)N3CCCC3)=NN12 | - | - | 46 | - | - | -
COc1ccccc1CNc1ccc(CNc2ncn[nH]2)cc1 | - | - | 52.0 | - | - | -
O=C(CSc1cn(CCNC(=O)c2cccs2)c2ccccc12)NCC1CCCO1 (stereo not given) | - | - | - | - | . | . | GRK2 confirm 2=-;FAM quench CP2=-
Cc1cc(C)c(OCC(=O)N(Cc2ccc(N(C)C)cc2)C2CCS(=O)(=O)C2)c(C)c1 (stereo not given) | - | - | - | - | . | .
Cc1nc2nc(SCc3ccccc3)[nH]n2c(=O)c1C | - | - | - | - | . | .
C=CCc1c(C)nc(-c2ccccc2)nc1Nc1ccc(O)cc1 | - | - | 100 | - | . | . | GRK2 confirm 2=-;FAM quench CP2=-
COCCNc1oc(/C=C/c2ccccc2OC)nc1S(=O)(=O)c1ccccc1 | - | - | - | - | . | .
Cc1cc(NC(=O)CSc2nc3c(c(-c4cccnc4)c2C#N)CCC3)no1 | - | - | 77.0 | - | - | -
Cc1cc(C)cc(NC(=O)CSc2nc3nc(C)cc(C)n3n2)c1 | . | . | 41.0 | . | - | -
CCC(=O)c1c[nH]c(C(=O)N2CCOCC2)c1 | - | - | 100.0 | - | . | . | GRK2 confirm 2=-;FAM quench CP2=-
Cc1ccccc1C(=O)N1CCN(CCNC(=O)C(=O)Nc2ccc(Br)cc2)CC1 | - | - | - | - | . | .
COc1ccc(C2/C=C\CN(CC(C)C)CC(=O)N2Cc2cccc(F)c2)cc1 (stereo not given) | . | . | - | . | . | .
COc1ccccc1CN1CC(C(=O)N2CCC(OC)CC2)CCC1=O (stereo not given) | - | - | - | - | . | .
Cc1ccc(/C=C/C(=O)OCC(=O)c2ccc3c(c2)NC(=O)CO3)o1 | . | . | - | . | . | .
COCCCN1C(=O)C(=O)/C(=C(/O)c2ccc(S(=O)(=O)N3CCCCC3)cc2)C1c1ccc(O)cc1 (stereo not given) | - | - | - | - | - | -
O=Cc1ccc(Oc2ccc(F)cc2)nc1 | - | - | - | - | . | .
Cc1oc(-c2ccc(Cl)cc2)nc1CN1CCCC(C(=O)NCc2ccccn2)C1 (stereo not given) | - | - | - | - | - | -
SMILES | MEKK2 WT-MEK5 | MEKK3 PB1 HTS | GRK2 aptamer HTS | MEKK2mut PB1 HTS | GRK2 inh confirm | FAM quench CP1 | others
O=C(O)c1cc(S(=O)(=O)N2CCCCC2)ccc1N1CCCC1 | . | . | - | . | . | .
COc1ccc(C)cc1Nc1n[n+](C)c(-c2ccc(C(=O)O)cc2)s1 | - | - | . | - | . | .
O/C(=C\Sc1nnc(Cc2ccccc2)o1)c1ccc(F)cc1 | - | - | 49 | - | . | -
Cc1ccc(NC(=O)CN2C(=O)N/C(=C/c3cccn3-c3ccc(C(=O)O)cc3)C2=O)cc1 | - | - | 96 | - | 86 | - | Aptamer quench=-
O=C(c1ccc(CNS(=O)(=O)c2ccccc2)cc1)N1CCN(c2ccccn2)CC1 | - | - | - | - | . | .
CC(=O)Nc1ccc(N(C(=O)CNC(=O)c2cccs2)C(C(=O)NC(C)(C)C)c2ccccc2)cc1 (stereo not given) | - | - | - | - | . | .
CCC(=O)Nc1ccc(C(=O)CSc2nnc(-c3ccccc3F)n2C2CC2)cc1 | - | - | - | - | . | .
O=C(Nc1ccccc1)C(=O)Nc1ccccn1 | - | - | 47.0 | - | - | -
Cn1c(SCc2cccc(F)c2)nnc1-c1ccccn1 | - | - | 58 | - | - | -
Cc1ccc(NC2c3ncccc3C(=O)N2Cc2ccc(F)cc2)cc1 (stereo not given) | - | - | 76 | - | - | -
COc1ccc(CNC(=O)C2CC(C)=C(C)CC2C(=O)O)cc1OC (stereo not given) | - | - | - | - | . | . | GRK2 confirm 2=-;FAM quench CP2=-
CCOC(=O)C1(CCc2ccccc2)CCN(C(=O)CN2C(=O)CSC2=O)CC1 | - | - | 92 | - | - | -
O=C(O)CSc1c2c(nc3cc(C(=O)Nc4ccc(F)c(Cl)c4)ccc13)CCCC2 | - | - | - | - | . | .
CCOC(=O)c1c(C)[nH]c(C)c1C(=O)COC(=O)C1CC(=O)N(CCc2ccccc2)C1 (stereo not given) | . | . | - | . | . | .
CC(C(=O)Nc1ccc(N2CCOCC2)cc1)N1C(=O)c2ccccc2C1=O (stereo not given) | - | - | - | - | . | .
O=C(NC1CCCCC1)N1CCN(CCc2ccccc2)CC1 | - | - | 70.0 | - | - | -
COCCn1c(=S)[nH]c2cc(C(=O)N3CCN(Cc4ccc5c(c4)OCO5)CC3)ccc2c1=O | - | - | 45.0 | - | - | -
O=C(Nc1cc([N+](=O)[O-])ccc1C(=O)NCCN1CCOCC1)c1ccccc1 | - | - | - | - | . | .
CCOC(=O)Nc1sc(C)nc1-c1ccccc1 | - | - | 44 | - | - | -
CCN1CCN(CC(=O)N2N=CCC2c2ccccc2)CC1 (stereo not given) | - | - | 100 | - | - | -
O=C(COC(=O)c1c(F)cccc1Cl)NC(=O)Nc1ccc2c(c1)OCCO2 | . | . | - | . | . | .
Cc1cccc(-c2nc(CN3CCCC(C(=O)NC4CCCCCC4)C3)c(C)o2)c1 (stereo not given) | - | - | - | - | - | -
